Experimental data: PubChem BioAssay AID1499 (Sanford-Burnham Center for Chemical Genomics, 2009)
Among all 93,000 compounds or so, about 65 (0.07%) were called active.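 How the source made its calls: active means 10 µM primary screen giving 50% or more activity, confirmed by 40% or more on retest at that dose; inactive means the rest.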 Many of the other results were omitted from the sample, so actives are more common in it than they were.

The molecules below were run against Integrin beta-2 (Homo sapiens) + Integrin alpha-M (Homo sapiens) (UniProt P05107+P11215) (assay: agonists of integrin CD11b/CD18-fibrinogen binding – K562 cells, luminescence, primary screen (AID 1499)). Conditions: K562 CD11b/CD18 adhesion to fibrinogen, ATPlite luminescence; at 10 µM; hits give high values.
Integrin beta-2 (Homo sapiens) + Integrin alpha-M (Homo sapiens), sequence (P05107 whole entry, looked up, other chains not shown): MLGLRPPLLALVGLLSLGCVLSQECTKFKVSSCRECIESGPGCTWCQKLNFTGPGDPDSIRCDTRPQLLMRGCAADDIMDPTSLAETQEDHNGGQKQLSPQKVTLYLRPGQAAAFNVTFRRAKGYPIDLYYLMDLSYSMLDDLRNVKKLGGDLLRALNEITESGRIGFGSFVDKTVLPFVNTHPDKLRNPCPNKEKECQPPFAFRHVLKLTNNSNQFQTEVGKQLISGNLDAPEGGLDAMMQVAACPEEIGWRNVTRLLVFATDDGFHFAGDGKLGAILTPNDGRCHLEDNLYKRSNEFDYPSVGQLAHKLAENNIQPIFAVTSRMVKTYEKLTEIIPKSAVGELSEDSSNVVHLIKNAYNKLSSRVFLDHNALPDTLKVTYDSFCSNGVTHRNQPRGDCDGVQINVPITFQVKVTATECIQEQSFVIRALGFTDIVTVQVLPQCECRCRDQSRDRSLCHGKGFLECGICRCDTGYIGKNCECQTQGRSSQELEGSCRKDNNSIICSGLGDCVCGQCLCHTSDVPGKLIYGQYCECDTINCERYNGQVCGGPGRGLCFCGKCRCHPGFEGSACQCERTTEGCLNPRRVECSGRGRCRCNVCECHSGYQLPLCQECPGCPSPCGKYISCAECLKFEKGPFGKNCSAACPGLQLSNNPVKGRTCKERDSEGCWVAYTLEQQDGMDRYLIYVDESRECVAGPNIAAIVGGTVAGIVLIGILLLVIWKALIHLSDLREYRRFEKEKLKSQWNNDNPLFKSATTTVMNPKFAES

activation, inactive:
CCOc1ccc(NC(=O)COc2ccc(C(=O)NC3CCCc4ccccc43)cc2OC)cc1 (stereo unspecified) 37%
CN(Cc1ccccc1)C(=O)COC(=O)c1ccccc1Nc1ccccc1 -2.4%
Cc1cc(C(=O)CSc2nc(N)cc(=O)[nH]2)c(C)n1-c1cccc(F)c1 16.6%
O=C(NC(=S)Nc1ccc(NC(=O)c2cccs2)cc1)c1ccc([N+](=O)[O-])cc1 55.8%
Cc1cccc2cc(CN(Cc3cccs3)C(=S)NCc3ccco3)c(=O)[nH]c12 3.8%
CCOC(=O)C1=C(C)N=C2c3ccccc3C(=O)C2C1c1ccc(Br)cc1 (stereo unspecified) 4.9%
COc1ccc(C2Nc3ccccc3C(=O)N2c2ccc(F)cc2)cc1Cn1nnc2ccccc21 (stereo unspecified) -1.9%
O=C(CCCN1C(=O)/C(=C/c2ccco2)SC1=S)Nc1ccccc1 2.1%
Cc1ccc2nc(SCc3cn4c(C)cc(C)nc4n3)[nH]c2c1 -2.3%
O=C(Nc1ccc2c(c1)OCO2)c1ccc(N2C(=O)c3ccccc3C2=O)cc1 23.5%
O=C(COC(=O)c1ccc(Cl)nc1)NCc1ccc2c(c1)OCO2 4%
Cc1c(C(=O)NCCCc2ccccc2)cccc1[N+](=O)[O-] -3.8%
COc1ccccc1OCCC(=O)OCC(=O)NCc1ccccc1 3.3%
CCCC(=O)Nc1cccc(NC(=S)NC(=O)C(C)Oc2ccc(Cl)cc2Cl)c1 (stereo unspecified) -4.3%
c1ccc(C2=Nc3cccc4cccc(c34)N2)cc1 7%
O=C(COC(=O)Cc1ccc(F)cc1)Nc1cc(S(=O)(=O)N2CCOCC2)ccc1N1CCCC1 -2.5%
O=C(Nc1cc(C(F)(F)F)ccc1Cl)C(=O)N1CCCCC1 10.3%
O=C(COC(=O)Cn1cnc2ccccc21)Nc1cccc2c1C(=O)c1ccccc1C2=O 7.9%
CN1CCN(c2ccc(S(=O)(=O)Nc3ccccc3)cc2[N+](=O)[O-])CC1 -2.2%
CCOC(=O)c1c(/N=C/c2cc(C)ccc2O)sc2c1CCC2 -6%
O=C(Cn1nnc(-c2ccccc2)n1)NCc1ccc2c(c1)OCO2 -1.1%
O=C(Nc1ccccc1)/C(=C/c1ccc([N+](=O)[O-])cc1)NC(=O)c1ccccc1 29.4%
Cc1c(C(=O)NCCN2C(=O)S/C(=C\c3cccs3)C2=O)cccc1[N+](=O)[O-] 23%
Cc1c(Br)c([N+](=O)[O-])nn1CC(=O)Nc1sc2c(c1C(=O)OC(C)C)CCC(C)C2 (stereo unspecified) 10.3%
CCOc1ccc(NC(=S)NC(=O)/C=C/c2ccc(OC)cc2)c([N+](=O)[O-])c1 34.7%
Clc1cccc(N=C2NN=C(c3ccc4c(c3)OCCO4)CS2)c1 4.8%
Cc1ccc(NC(=O)NC(=O)CSc2nnc(-c3ccc(OC(F)F)cc3)n2N)c(C)c1 -3.1%
CCN(C(=O)COC(=O)c1c(NC(C)=O)sc(C)c1C)C1CCS(=O)(=O)C1 (stereo unspecified) 0.3%
OC(COCC1COc2ccccc2O1)CN1CCN(c2ccc(F)cc2)CC1 (stereo unspecified) 4.1%
Cc1ccc2[nH]cc(CCNC(=O)c3ccc([N+](=O)[O-])cc3)c2c1 -1.3%
COC(=O)N/N=C/c1ccc(-c2ccc(Cl)c(Cl)c2)o1 -1.3%
O=C(NNC(=S)Nc1ccc(Br)cc1Cl)c1ccco1 -7.7%
COC(=O)C1=C(NC(=O)C(C)(C)C)CCS1 1.8%
Cc1cccc(-n2c(C)cc(/C=N/NC(N)=S)c2C)c1 -1.9%
COCCn1c(=NC(=O)c2ccccc2[N+](=O)[O-])sc2cc(S(C)(=O)=O)ccc21 2%
CCOC(=O)c1c(NC(=O)C2CCN(S(=O)(=O)c3ccc(Cl)cc3)CC2)sc2c1CCCC2 15.1%
COc1ccc(C(CC(=O)Nc2ccc(C)cc2)NC(=O)C(F)(F)F)cc1 (stereo unspecified) -0.4%
Cc1ccc(-c2nnc(SCC(=O)N/N=C/c3cccs3)n2-c2ccc(C)cc2)cc1 9%
O=C(CSc1nc2ccccc2c(=O)n1CCCO)N1CCc2ccccc21 2.1%
CCCc1c(C)nc2c(Br)cccc2c1Cl 2.4%
CCS(=O)(=O)Nc1cccc(-c2cc(-c3ccccc3)c3cc(C)ccc3n2)c1 -5.6%
O=C(/C=C/c1ccccc1)Nc1nnc(SCC(=O)c2ccc3ccccc3c2)s1 59.6%
CCOc1ccc2c(=O)c(-c3ccc4c(c3)OCCCO4)c(C)oc2c1 3%
Cc1c(Cl)cccc1NC(=O)CC1SC(=NCC2CCCO2)NC1=O (stereo unspecified) 2.9%
O=C(NCC1CCCO1)/C(=C/c1ccc(Cl)cc1)NC(=O)c1ccccc1 (stereo unspecified) 0.2%
CSCCC(NC(=O)c1cc([N+](=O)[O-])cc([N+](=O)[O-])c1)c1nc2ccccc2[nH]1 (stereo unspecified) 22%
COC(=O)c1ccc(NC(=O)CSc2nncc3ccc(OC)c(OC)c23)cc1 3%
O=C(COC(=O)c1cc2c(s1)CCCC2)NCc1ccccc1Cl -0.1%
COc1cc2c3c(c1)/C(=C1/SC(=S)NC1=O)C(=O)N3C(C)(C)C=C2C -7.7%
O=C(Nc1ccccc1Cl)c1ccccc1S(=O)(=O)c1ccccc1[N+](=O)[O-] 1%
CC(NC(=S)Nc1ccccc1)C1COc2ccccc2O1 (stereo unspecified) -1.1%
CCCn1c(SCC(=O)Nc2ccc(C)c(S(=O)(=O)N3CCOCC3)c2)n[nH]c1=O -1.4%
Cc1sc2ncnc(Sc3nc4ccccc4s3)c2c1C 12.1%
CCN(c1ccc(NC(=O)COC(=O)CCc2nc3ccccc3n2-c2ccccc2)cc1)C(C)C 5.2%
O=C(Cn1cnc2ccccc21)N/N=C/c1ccco1 -5.8%
COc1cc(C(=O)NCc2nnc(SCC(=O)Nc3nc4ccc(C)cc4s3)o2)cc(OC)c1OC 10.4%
